Data taken from PubChem BioAssay (NCI).
Compounds without any hit were thinned out: in the full panel of roughly 79,000, 15% have a hit. A number with no mark means an inactive call. The source made the active and inactive calls. Rule as the data show it: active = growth inhibition above about 70%; inactive = the rest.

Experiments:
[1] = NCI Yeast Anticancer Drug Screen. Data for the rad50 strain (AID 155);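 also: 0% = growth of vehicle-only cultures of the same strain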; details: S. cerevisiae rad50 strain growth inhibition; at 50.0 µM; stronger effect = higher value
Summary of the method: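 Growth of the mutant yeast was measured after compound exposure and referenced to vehicle-treated cultures.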

[2] = NCI Yeast Anticancer Drug Screen. Data for the mec2-1 strain (AID 157); details: S. cerevisiae mec2-1 strain, at 50.0 µM, stronger effect = higher value
Summary of the method: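 Using mec2-1 yeast: add compound, measure growth, express inhibition versus vehicle-treated cultures.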

[3] = NCI Yeast Anticancer Drug Screen. Data for the sgs1 mgt1 strain (AID 161);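 also: 0% = growth of cultures given vehicle only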; details: S. cerevisiae sgs1 mgt1 strain, at 50.0 µM, stronger effect = higher value
Summary of the method: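 Growth of a repair-deficient yeast mutant was monitored after compound treatment and expressed as inhibition relative to vehicle-treated cultures.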

[4] = NCI Yeast Anticancer Drug Screen. Data for the bub3 strain (AID 167); details: S. cerevisiae bub3 mutant strain, at 50.0 µM, stronger effect = higher value
Summary of the method: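 Whole-cell yeast assay. The mutant strain was incubated with compounds, and growth inhibition was determined by comparison with vehicle-treated cells.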

[5] = NCI Yeast Anticancer Drug Screen. Data for the mlh1 rad18 strain (AID 175); details: S. cerevisiae mlh1 rad18 strain growth inhibition; at 50.0 µM; stronger effect = higher value
Summary of the method: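 Steps: expose repair-defective yeast to compound; measure growth; express inhibition against vehicle-treated controls.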

[6] = NCI Yeast Anticancer Drug Screen. Data for the cln2 rad14 strain (AID 165);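 also: 0% = growth equal to vehicle treated cultures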; details: S. cerevisiae cln2 rad14 strain, at 50.0 µM, stronger effect = higher value
Summary of the method: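 Yeast strain cln2 rad14, bearing defects in cell cycle control and DNA repair, serves as the test system; values reflect growth inhibition compared with vehicle.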

| SMILES | growth inhibition [1] | growth inhibition [2] | growth inhibition [3] | growth inhibition [4] | growth inhibition [5] | growth inhibition [6] [%] |
| --- | --- | --- | --- | --- | --- | --- |
| COc1ccc(-c2cc(-c3cc(C)cc(Br)c3O)no2)cc1 | -6.55% | -13.3% | -10.8% | -4.4% | 14.3% |  |
| CCCCNC(C)=O | 4.5% | -9.15% | -18.5% | -0.95% | -1.7% |  |
| O=[N+]([O-])c1cc(Br)c(F)cc1F | -22.2% | 4.85% | -5.2% | -2.55% | 31.1% |  |
| CCOC(=S)SCc1cc(C(C)(C)C)c(O)c(C(C)(C)C)c1 | 2.7% | 14.4% | 20.2% | 1.15% | 1.8% |  |
| COc1cccc(C(=O)NNC(=O)c2ccc3ccccc3c2)c1 | 13.2% | 4.55% | -2.45% | 3.9% | 7.95% |  |
| CCCC(=O)OC1CCCC1 | 27.9% | 27.8% | 20.4% | 21.8% | 28.7% |  |
| CC(C)(C)SCC(=O)O | -21.6% | -19.6% | -24.8% | 6.75% | 1.55% |  |
| COc1ccc(Cl)cc1NC(=O)c1cccc(Cl)c1 | 18.8% | 16.9% | 7.8% | 30.1% | -0.3% |  |
| C[N+](C)(C)CCOC(=O)/C=C/c1cnc[nH]1 | 9.7% | 10.9% | 37.7% | 6.4% |  |  |
| O=C1OCC(O)=C1C(c1ccc(Cl)cc1)c1cc2c(cc1O)OCO2 (stereo not drawn) | -19.9% | -16.7% | -28.1% | 0.05% | -37.5% |  |
| c1ccc(-c2ccc(C(=C(c3ccc(-c4ccccc4)cc3)c3ccc(-c4ccccc4)cc3)c3ccc(-c4ccccc4)cc3)cc2)cc1 | 1.1% | -0.85% | -9.9% | -4.7% | -12.6% |  |
| Nc1ccccc1C(=O)ONC(=O)c1ccccc1 | 99.5% (active) | 99.6% (active) | 99.5% (active) | 99.3% (active) | 99.3% (active) |  |
| NC1=NC(=O)C(CC(=O)Nc2ccc([N+](=O)[O-])cc2[N+](=O)[O-])S1 (stereo not drawn) | -15.2% | -30.3% | 2.3% | 2% | -8.55% |  |
| O=C(O)CNC(=O)CNC(=O)C(CCC(=O)OCc1ccccc1)NC(=O)OCc1ccccc1 (stereo not drawn) | 27.2% | 12.3% | 14.4% | 6.2% | 15.2% |  |
| O=C(CO)CC(=O)C(=O)Nc1nc([N+](=O)[O-])cs1 | -18.1% | -31.8% | 21% | -16.1% | -21.5% |  |
| CN=C(C#N)c1ccccc1 | -10.6% | -17.1% | -2.6% | 8.7% | -15.8% |  |
| NCCC(=O)O | 5.95% | 14.9% | -8.25% | -13.8% |  |  |
| C=CCN(N=O)C(=O)N(CCC)CCCC(NC(C)=O)C(=O)NCc1ccccc1 (stereo not drawn) | -3.2% | -27.2% | -14.4% | 2.9% | -14.2% |  |
| Cc1ccc([B-]23OCC[N+]2(CNC(=O)c2ccccc2O)CCO3)cc1 (stereo not drawn) | 25.6% | -4.4% | 4.1% | 4.05% | 12.8% |  |
| Cc1cc(C)c(C(=O)Oc2ccc(C)c(CC(Cl)(Cl)Cl)c2)c(C)c1 | 32.8% | 9% | 4.85% | -0.2% | 14.4% |  |
| COc1cc(NC=C2C(=O)OC(C)(C)OC2=O)c(OC)c(C)c1OC | 1.25% | -27.1% | -10.1% | -22.9% | 4.15% |  |
| COC(=O)CCC(=O)c1cc(OC)c2cc3ccccc3cc2c1OC | 9.2% | -10.4% | -2.55% | -17.4% | -15.6% |  |
| Ic1ccc(N=Nc2ccccc2)cc1 | -8% | -11.9% | -5.35% | 25.3% | -12.5% |  |
| ClC(Cl)C1OCCOCCO1 | -16.1% | -9.65% | -9.9% |  | -5.8% | -57.8 |
